From PubChem BioAssay AID430 (Sanford-Burnham Center for Chemical Genomics, 2006)
The campaign covered roughly 63,000 compounds. About 1,100 (1.7%) were called active. The sample as a whole holds a higher share of actives than the screen did. Results with a measured potency or affinity are listed apart. Unmarked numbers belong to inactive results. No stated cut-off is given here; in the data, active means cytotoxicity above about 50%; inactive means the rest.

Assay: cytotoxicity in HPDE-C7 cells, cell-based, fluorescence, HTS (AID 430);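 further: cells exposed to compound for 48 hours before viability readout; 0% = vehicle and 100% = reference cytotoxic drug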
Conditions: HPDE-C7 pancreatic duct cells viability, at 10 µM, stronger effect = higher value
`c1coc(-c2nnc(NC3=NCCC3)o2)c1` gave a cytotoxicity of 7.5%. With `COc1ccc(OC)c(Nc2nc(-c3ccc(O)c(O)c3)cs2)c1` the cytotoxicity was 67.2% (active). For `CC(=O)Oc1cc2c(C(=O)NCCCN3CCOCC3)c(C)oc2c2ccccc12`, the cytotoxicity was 5.1%. For `O=C(COc1cnc2ccccc2n1)NCCC1=CCCCC1`, the cytotoxicity was -1.1%. `O=C(Cn1c(=O)[nH]c2ccsc2c1=O)N1CCN(c2ccc(F)cc2)CC1` gave a cytotoxicity of 9.5%. In the case of `Cc1nn2c(N3CCN(C(=O)c4ccco4)CC3)cc(C(C)(C)C)nc2c1-c1ccccc1`, the cytotoxicity is reported as 75.8% (active). Work on `C=CCNc1nc(-c2cccc(OC)c2O)nc2ccccc12` yielded a cytotoxicity of -3%. For `Cc1cc(-c2csc(NC(=O)c3ccc(=O)n(C)n3)n2)c(C)n1CC1CCCO1` (stereo unspecified), the cytotoxicity was -8.1%. In the case of `CC(C)CCn1c(SCC(=O)OCn2nnc3ccccc3c2=O)nc2ccccc2c1=O`, the cytotoxicity is reported as -1.3%. Work on `O=C(N1CCOCC1)N1CCN(Cc2ccccc2)CC1` yielded a cytotoxicity of 4.1%. With `O=c1[nH]nc(Sc2ncnc3sccc23)n1CCc1ccccc1` the cytotoxicity was 51.5% (active). In the case of `CCOc1ccc(NS(=O)(=O)c2ccc3c(c2)CCN3C(=O)CCC(=O)O)cc1`, the cytotoxicity is reported as -5.5%. `O=C(CSc1nnc(-c2cccs2)o1)N1CCOCC1` gave a cytotoxicity of -10.3%. Compound `COCCOC(=O)C1=C(C)NC(=O)NC1c1ccc(OC(=O)c2ccco2)c(OC)c1` (stereo unspecified) has a cytotoxicity of -1.8%. Compound `O=C(Nc1ccc2oc(=O)ccc2c1)c1cccnc1` has a cytotoxicity of 3%. `COc1ccc(-c2nc(C(N)=O)c3[nH]c(=O)n(-c4ccccc4OC)c3n2)c(OC)c1` showed a cytotoxicity of -6.2%. With `CCCC1COC(Cn2cncn2)(c2ccc(C)cc2)O1` (stereo unspecified) the cytotoxicity was -5.7%. For `Cc1nc(N)c(C#N)c(-c2ccccc2)c1C`, the cytotoxicity was 13.3%. In the case of `CCNC(=O)C1CC(=O)N(c2ccc(Br)cc2)C1` (stereo unspecified), the cytotoxicity is reported as -12.4%. `COc1ccc(-c2n[nH]c(C)c2-c2cnn(-c3ccccc3)c2)c(O)c1` showed a cytotoxicity of 36.4%. For `O=C(c1c(Cl)nc2sccn12)N1CCN(c2cccc(Cl)c2)CC1`, the cytotoxicity was 75% (active). Compound `CC(C)(C)OC(=O)N[C@@H](Cc1ccccc1)c1nnc(S(=O)(=O)Cc2cccc(F)c2)o1` has a cytotoxicity of -10.9%. `COc1ccc2c(c1)OC(O)(C(F)(F)F)CC2=O` (stereo unspecified) showed a cytotoxicity of -3.3%. For `CCN1CCN(c2ccc(NC(=O)COc3ccccc3Cl)cc2)CC1`, the cytotoxicity was -13.4%. `O=C(O)CCC(=O)Nc1ccccc1C(=O)NC1CCCCC1` gave a cytotoxicity of -16.8%. Compound `CCOc1ccc(NC(=O)c2cccc(-n3cnnn3)c2)cc1` has a cytotoxicity of 0.4%. Work on `Cc1cccc(S(=O)(=O)C(C#N)c2nc3ccccc3nc2N2CC(C)OC(C)C2)c1` (stereo unspecified) yielded a cytotoxicity of 7.1%. For `c1csc(CSc2nc3ccccc3s2)c1`, the cytotoxicity was -16.5%. `O=C(Oc1cccc2cccnc12)c1cccc(-n2cnnn2)c1` showed a cytotoxicity of 20.3%. With `COc1ccc(NC2=NC3(CCCCC3)N=C(N)N2)cc1` the cytotoxicity was 4.1%. Work on `O=C(CC1Oc2ccccc2NC1=O)NCCCN1CCN(C2CCCCC2)CC1` (stereo unspecified) yielded a cytotoxicity of 2.6%. For `CCCCN(CCCC)S(=O)(=O)c1ccc(C(=O)Nc2nnc(CSC)o2)cc1`, the cytotoxicity was 73.1% (active). `Cc1cc(=O)[nH]c(SCc2cccc(Br)c2)n1` showed a cytotoxicity of 2.7%. `CCOc1ccccc1NC(=O)CN(c1nccs1)S(=O)(=O)c1ccc(N)cc1` gave a cytotoxicity of -20.7%. For `Cc1ccc(CS(=O)(=O)CCC(=O)NCCN2CCCCC2C)cc1` (stereo unspecified), the cytotoxicity was 7.5%. `COC(=O)Cc1cc(=O)[nH]c(/N=C(/NC(=O)c2ccccc2)Nc2ccccc2C)n1` gave a cytotoxicity of 2.1%. In the case of `N#Cc1cc(Oc2cccc3cccnc23)c(-n2nnc3ccccc32)cc1C#N`, the cytotoxicity is reported as 63.7% (active). `CCC(C)N(C(=O)COC(=O)c1cn(CC)c2nc(C)ccc2c1=O)C1CCS(=O)(=O)C1` (stereo unspecified) gave a cytotoxicity of -10.6%. Work on `Cc1ccc2oc3c(c(=O)c2c1)C(c1ccc(F)cc1)N(CCCN1CCOCC1)C3=O` (stereo unspecified) yielded a cytotoxicity of -11.5%. `COc1ccccc1CC(NC(C)=O)C(=O)NC1CCN(c2nnnn2-c2ccccc2)CC1` (stereo unspecified) gave a cytotoxicity of -2.9%. `Cc1ccc(OCCn2c(C)c(/C=N/n3cnnc3)c3ccccc32)cc1` showed a cytotoxicity of 41%. `Cc1ccc(Nc2oc(C)nc2C#N)cc1` gave a cytotoxicity of 2.5%. With `Cc1n[nH]c(=O)nc1NCc1ccccc1` the cytotoxicity was -20.4%. With `Cc1c(NC(=O)OCCSc2nc(N(C)C)nc(N(C)C)n2)sc(=S)n1C` the cytotoxicity was 59.5% (active). With `Cc1noc(C)c1COC(=O)c1ccc2c(c1)OCCO2` the cytotoxicity was 4.3%. Work on `Cc1cccc2sc(NC(=O)CN(C)S(=O)(=O)c3cccs3)nc12` yielded a cytotoxicity of 14.9%. In the case of `COc1ccc(N(C)C(=O)Nc2ccc3c(c2)nnn3C)cc1`, the cytotoxicity is reported as -17.6%. Compound `Cc1nc(NC(=O)c2cc3c(s2)CCCCC3)sc1C(=O)N(C)C` has a cytotoxicity of -7%. With `CCc1cc2c(N3CCN(c4ccccc4)CC3)ncnc2s1` the cytotoxicity was 75.1% (active). `Cc1ccc2c(COn3nnc4ccc(S(=O)(=O)N(C)C)cc43)cc(=O)oc2c1C` showed a cytotoxicity of -2.2%. With `O=C(CN(CCc1ccccc1)C(=O)CNS(=O)(=O)c1ccccc1)NCC1CCCO1` (stereo unspecified) the cytotoxicity was -10.5%. In the case of `CCOc1ccc(-c2nc(CSCC(=O)N3CCN(C(=O)c4ccco4)CC3)c(C)o2)cc1`, the cytotoxicity is reported as -10.8%. `O=C(NCCOC(=O)c1ccc(Cl)c(S(=O)(=O)N2CCCCC2)c1)c1ccncc1` gave a cytotoxicity of -9.8%. Compound `c1coc(C2Nc3cccc4cccc(c34)N2)c1` has a cytotoxicity of 4.2%. `CN1CCN(c2ncnc3c2sc2nc(N4CCCC4)c4c(c23)CC(C)(C)OC4)CC1` showed a cytotoxicity of -7.2%. `O=c1n(Cc2ccccc2Cl)c2sc3c(c2c2ncnn12)CCCC3` showed a cytotoxicity of -20.8%. `CCc1ccc(S(=O)(=O)NCc2csc(-c3cccnc3)n2)s1` showed a cytotoxicity of -5%. In the case of `Cc1cc(C)c2c(CC(=O)NCc3ccco3)coc2c1`, the cytotoxicity is reported as 4.1%. `O=C(NCCn1cccc1)c1cccc2ccccc12` gave a cytotoxicity of 1.3%. Compound `COc1ccc(-n2c(N)c(C(=O)NCc3ccco3)c3nc4ccccc4nc32)c(OC)c1` has a cytotoxicity of 14.2%. Compound `COc1cc(C2=NOC(C(=O)NCc3ccco3)C2)cc(OC)c1OC` (stereo unspecified) has a cytotoxicity of 32.6%. With `CCOC(=O)c1c(C)oc2c1c1c(c3ccccc32)OCN(Cc2cccnc2)C1` the cytotoxicity was 2.1%. In the case of `Cc1cccc(CS(=O)(=O)Cc2ccc(C(=O)NCc3cccnc3)o2)c1`, the cytotoxicity is reported as -7.1%. `Nn1c(-c2cccs2)nc2sc3c(c2c1=O)CCCC3` gave a cytotoxicity of -1.4%. For `O=C(Nc1ccc2nc(-c3ccco3)[nH]c2c1)c1cccs1`, the cytotoxicity was 8%. With `CC(C)(C)c1ccc(C(O)CCCN2CCC(C(O)(c3ccccc3)c3ccccc3)CC2)cc1` (stereo unspecified) the cytotoxicity was 118% (active). For `COc1ccccc1C1NC(=O)CS1` (stereo unspecified), the cytotoxicity was -18.6%. Compound `CCOc1ccc(N2C(=O)c3ccc(C(=O)OCc4c(C)noc4C)cc3C2=O)cc1` has a cytotoxicity of -3.6%. Compound `COc1ccc(C(O)C(CN2CCOCC2)c2ccccc2)cc1F` (stereo unspecified) has a cytotoxicity of -2.2%. In the case of `CC[C@]1(O)C[C@@H]2CN(CCc3c([nH]c4ccccc34)[C@@](C(=O)OC)(c3cc4c(cc3OC)N(C)[C@H]3[C@@](O)(C(=O)OC)[C@H](OC(C)=O)[C@]5(CC)C=CCN6CC[C@]43[C@@H]65)C2)C1`, the cytotoxicity is reported as 67.3% (active). For `Cc1cccn2c(=O)c3cc(C(=O)NCCN4CCOCC4)c(=N)n(CCc4ccccc4)c3nc12`, the cytotoxicity was 4.4%. Compound `Cc1ccnc(NC(=O)C2CCN(S(=O)(=O)c3cccc4nsnc34)CC2)c1` has a cytotoxicity of -8.3%. With `Cc1cccc(N2CCN(C(=O)C3CCCN(S(=O)(=O)c4c(C)noc4C)C3)CC2)c1C` (stereo unspecified) the cytotoxicity was -2%. With `CC(C)Cn1c(=O)c(C(=O)Nc2ccncc2)c(O)c2ccccc21` the cytotoxicity was 53.2% (active). `COc1ccc(NS(=O)(=O)c2cc(C)ccc2OC)cc1OC` showed a cytotoxicity of 10.3%. `O=C1CCc2cc(S(=O)(=O)N3CCC(C(=O)NC4CCCC4)CC3)ccc2N1` gave a cytotoxicity of 0.9%. `CCn1c(SCC(=O)Nc2ccc3c(c2)OCO3)nc2c1c(=O)n(C)c(=O)n2C` showed a cytotoxicity of -19.3%. Compound `Cc1ccc(S(=O)(=O)N2CCN(C(=O)C3CCCCC3)CC2)cc1` has a cytotoxicity of 7.7%. Work on `O=C(c1ccc(F)cc1)c1ccc(N2CCCC2)cc1` yielded a cytotoxicity of -17.7%. In the case of `CN(C)C(=O)N1CCN(C(=O)c2ccccc2Sc2ccccc2C#N)CC1`, the cytotoxicity is reported as -6.6%. Compound `COc1cc(-c2ccccc2)nc(N)n1` has a cytotoxicity of -3.4%. With `O=C(CN1CCN(C(=O)c2ccco2)CC1)Nc1ccc2c(c1)OCCO2` the cytotoxicity was -13.8%. For `COc1ccccc1NC(=O)N(Cc1ccco1)Cc1cc2ccc(C)c(C)c2[nH]c1=O`, the cytotoxicity was 72.8% (active). With `CC(=O)c1sc(NC(=O)c2ccc(Cn3cc(Br)cn3)o2)nc1C` the cytotoxicity was 3.3%. For `CCOC(=O)C1=C(N)n2c(s/c(=C\c3cccnc3)c2=O)=C(C(=O)OC)C1c1cccnc1` (stereo unspecified), the cytotoxicity was 10.6%. With `CCC(=O)Nc1c2c(nn1-c1ccc(C)cc1C)CSC2` the cytotoxicity was -2.4%. For `CCOC(=O)N1CCN(S(=O)(=O)c2ccc(C(=O)Nc3nc4ccc(F)cc4s3)cc2)CC1`, the cytotoxicity was -8%. With `O=C(CCNC(=O)Cn1ccc2ccccc2c1=O)NCCCN1CCN(c2ccccc2F)CC1` the cytotoxicity was -10.7%. `COC(=O)/C(=C1/Oc2cc3c(cc2S1)OCO3)C(F)(F)F` gave a cytotoxicity of -28.2%. For `Cc1ccc(C2CC(=O)NC(SCC(=O)OCc3ccccc3)=C2C#N)o1` (stereo unspecified), the cytotoxicity was 59.6% (active). In the case of `Cc1ccc(-c2nnn(CC(=O)N(Cc3cccs3)C(C(=O)NC(C)(C)C)c3ccco3)n2)o1` (stereo unspecified), the cytotoxicity is reported as -3.6%. `O=S(=O)(c1ccc(F)c(Cl)c1)N1CCCC1` gave a cytotoxicity of 11.7%. `Cc1ccc(S(=O)(=O)CCc2nnc(NC(=O)c3cnccn3)s2)cc1` gave a cytotoxicity of -8.2%. Work on `Cc1ccc2nc3c(cc2c1)CN(Cc1ccco1)C(=NCC1CCCO1)S3` (stereo unspecified) yielded a cytotoxicity of -19.9%. For `O=C(Nc1c(F)cc(F)cc1Br)c1cc(-c2ccc(O)cc2)on1`, the cytotoxicity was 54.4% (active). `COc1ccc(OC)c(S(=O)(=O)n2nc(-c3ccccc3)cc2N)c1` showed a cytotoxicity of -13.7%.
